In PubChem BioAssay AID1220 (Sanford-Burnham Center for Chemical Genomics, 2008):
The whole screen tested about 190,000 compounds, of which about 1,300 (0.68%) were called active. This is one part of a sample in which actives are shown more often than they occur. Cut-off read from the data, not from the text of the source: active = inhibition above about 50%; inactive = the rest.

Target: Mannose-6-phosphate isomerase (Homo sapiens) (UniProt P34949)
Test: MPI inhibition at elevated mannose 6-phosphate – biochemical, fluorescence intensity, high mannose 6-phosphate, primary screen (AID 1220)
Details: recombinant PMI enzyme, coupled fluorescence intensity; at 20 µM; hits give high values

Mannose-6-phosphate isomerase (Homo sapiens), sequence (P34949 whole entry, looked up): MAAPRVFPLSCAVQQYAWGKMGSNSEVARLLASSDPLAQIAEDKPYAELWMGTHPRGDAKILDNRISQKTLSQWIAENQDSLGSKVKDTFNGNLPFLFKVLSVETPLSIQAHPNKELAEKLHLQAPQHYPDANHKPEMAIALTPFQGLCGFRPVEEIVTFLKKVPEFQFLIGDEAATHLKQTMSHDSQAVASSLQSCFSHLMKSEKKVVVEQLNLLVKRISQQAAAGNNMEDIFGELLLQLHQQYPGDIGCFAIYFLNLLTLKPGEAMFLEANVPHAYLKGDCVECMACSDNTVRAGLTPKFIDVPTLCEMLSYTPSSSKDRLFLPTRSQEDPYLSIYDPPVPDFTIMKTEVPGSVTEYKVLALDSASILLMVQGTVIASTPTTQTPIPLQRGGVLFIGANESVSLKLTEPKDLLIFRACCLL

inhibition, active:
Cc1[nH][nH]c(=O)c1C(c1c(C)[nH][nH]c1=O)c1cn(Cc2ccc(F)cc2)c2ccccc12 57.2%
O=C(COc1ccccc1[N+](=O)[O-])NNC(=O)Nc1cccc2ccccc12 59.8%
CN(C)c1cccc2c(/C=N/O)ccc(N(C)C)c12 51.7%
Cn1c2c(c(=O)n(C)c1=O)[C@@]1(C(=O)Nc3ccccc31)C(C#N)=C(N)O2 54.6%
Cn1cc(/C=N\O)nc2c(=O)n(-c3ccccc3)c(=O)nc1-2 56.5%
CCOc1cc(NC(=S)Nc2cccc(OC)c2)c(OCC)cc1NC(=O)C1CC1 56.8%
O=C(NC1CCCCC1)Oc1cccc2ccccc12 61.4%
COc1cc(OC)c(C2C(C#N)=C(N)Oc3cc(C)n(CCCN4CCOCC4)c(=O)c32)cc1OC (centres undefined) 61.6%
CN1CSC2=C(C#N)C(c3cccc(OCc4ccccc4)c3)CC(=O)N2C1 (centres undefined) 59.9%
O=C(/C=C/c1cccs1)NC1CCS(=O)(=O)C1 (centres undefined) 54.7%
CN(C)/C=C1/Oc2c(ccc3ccccc23)C1=O 59.2%
CC(=O)c1ccc2cccc3c2c1N=CN3C 55.2%
Oc1ccc(CN2CCCCC2)c2cccnc12 50.5%
Cc1cc(C(=O)COc2cccnc2[N+](=O)[O-])c(C)n1-c1ccccc1 53.3%
Cc1cc(C)c(S(=O)(=O)/N=C2/C=C(Sc3ncn[nH]3)C(=O)c3ccccc32)cc1C 90.3%
Cc1ccnc(N=Cc2c(O)ccc3oc4c(c23)CCCC4)c1 51.1%
CCN1C(c2ccccc2)=C(c2ccccc2)S/C1=C/C=C1\SC(=S)N(C)C1=O 54.4%
O=c1c2c(nc3nc(NCc4cccc5ccccc45)[nH]n13)CCC2 55.7%
CCn1c(C)c(C(C)=O)c(N2CCN(c3ccc(OC)cc3)CC2)nc1=S 50.3%

inhibition, inactive:
COC(=O)c1c(NC(=O)CN2C(=O)c3ccccc3C2=O)sc(Cc2ccc3c(c2)OCO3)c1C 1.6%
OC(CNc1ccccc1)Cn1ccc2ccccc21 (centres undefined) 7.5%
CC(C)CN1C(=O)/C(=C(/C#N)C(=O)NC2CCCCC2)c2ccccc21 20%
Cc1csc2cc(-c3cccc([N+](=O)[O-])c3)c(-c3cccc([N+](=O)[O-])c3)c[n+]12 4.9%
CCOC(=O)N1CCN(Cc2ccccn2)CC1 -7.5%
Cc1ccc(NC2=C(Cl)C(=O)c3ccccc3C2=O)cc1 41.8%
COc1ccccc1CN1CCCCC1C(=O)O (centres undefined) -6.1%
Cc1ccc(CN(CC(=O)N/N=C/c2ccco2)S(=O)(=O)c2ccc(C)cc2)cc1 4.9%
CCN(CC)c1ccc(/C=N/Nc2ccccc2)c(O)c1 -21.9%
CCN1CCCc2cc(CN(CCN3CCOCC3)C(=S)Nc3ccc(OC)c(OC)c3)ccc21 22.3%
CCN(CC)c1ccc2c(C)c(Cl)c(=O)oc2c1 -1.9%
c1ccc(CC2CNc3ccccc3CN2)cc1 (centres undefined) -7%
O=S(=O)(NC1CCCCC1Sc1ncccn1)c1ccc(Cl)cc1 (centres undefined) -26%
[O-]/C(=C(\C(=S)Nc1cccc2ccccc12)[n+]1ccccc1)c1ccc(Cl)s1 5.8%
Cc1ccc(-c2ccc(/C=N/N3C(=O)C4C5C=CC(CC5)C4C3=O)o2)c([N+](=O)[O-])c1 (centres undefined) 33.2%
CC1(C)CC(=O)C2=C(C1)OC(N)=C(C#N)C2c1ccccc1[N+](=O)[O-] (centres undefined) 47.5%
CCCC1C2CN(C(C)=O)CC=C2C(C#N)=C(N)C1(C#N)C#N (centres undefined) -10.2%
CC1CCCCC1NCC(=O)NCc1ccc(F)cc1 (centres undefined) -10.5%
Cc1ccc(NC(N)=S)cc1 -4.6%
Nn1c(COc2ccc(Cl)cc2)n[nH]c1=S 10.2%
C=C(C)C1Cc2c(C)nn(-c3ccccn3)c2C1 (centres undefined) -10.9%
CC1CCCN(C(=S)SCC(=O)O)C1 (centres undefined) 0.2%
CCOC(=O)COc1ccccc1/C=C\[N+](=O)[O-] 0.8%
COc1ccc(C2C3=C(Nc4ncnn42)c2ccccc2CCC3)cc1 (centres undefined) 3.7%
COC(=O)c1ccc(NC(=S)Nc2ccc(O)cc2)cc1 -3.3%
CC(C)CSc1n[nH]c(N)n1 -6.6%
O=Cc1cc2ccccc2nc1SCCCF 4.2%
O=C(COc1ncnc2cc([N+](=O)[O-])ccc12)N(CCc1ccccc1)Cc1ccccc1 16.7%
Cc1c(CNC(=O)c2cnn3c2NC(c2ccc(Br)cc2)CC3C(F)(F)F)cnn1C (centres undefined) 11.4%
CCC(=O)Nc1cccc(NC(=O)CSc2nnc(-c3ccc(NS(C)(=O)=O)cc3)n2CC)c1 -2.3%
COC(=O)c1c(-c2ccc(C)cc2)csc1NC(=O)C1CC=CCC1C(=O)O (centres undefined) 2.6%
O=[N+]([O-])c1cccnc1NCc1cccs1 3.1%
FCCCOc1ccc(-c2nccc(-c3ccc(Br)cc3)n2)cc1 8.4%
COc1cc(C(c2sc3nc(C)nn3c2O)N2CCc3ccccc3C2)cc(OC)c1OC (centres undefined) 5.1%
Fc1ccc2nc(N3CCOCC3)sc2c1 -5.9%
Cc1nc2nc(SCC(=O)N3CCOCC3)nn2c(C)c1Cc1c(F)cccc1Cl 18.6%
CCS(=O)(=O)c1ccc2oc(SCC(=O)Nc3ccc(OC)cc3OC)nc2c1 14.5%
CCn1c(SCC(=O)N2CCN(S(=O)(=O)c3ccccc3)CC2)nnc1-c1cccs1 -3.1%
Cc1ccc(-c2cc(-c3ccccc3)nc(Cl)n2)cc1 12.5%
O=C(O)c1ccc(N2Cc3ccccc3C2)cc1O -70.5%
Cc1cc(C)c(C(=O)/C=C/C=C/c2ccccc2)c(=O)[nH]1 22.8%
O=C(C1CCCCN1S(=O)(=O)c1ccccc1)N1CCN(C(c2ccccc2)c2ccccc2)CC1 (centres undefined) 9.8%
COc1ccc(C2CCCN2C(=S)Nc2ccc(C)cc2Cl)cc1OC (centres undefined) 2.1%
COc1ccc(C(=O)n2nnc3ccccc32)cc1OC 6%
CCCCCn1c(N)c(C#N)c2nc3ccccc3nc21 42.7%
COc1ccccc1Sc1nc(-c2ccccn2)ncc1OC -3.1%
CCOc1ccc(CN2CCN(S(=O)(=O)c3ccc(NC(C)=O)cc3)CC2)cc1OC -3.6%
N#Cc1ccsc1NC(=O)CN1CCN(c2ccccc2)CC1 7.6%
CCN(Cc1ccccc1)S(=O)(=O)c1cc(C(=O)c2c(N)n(C)c(=O)n(C)c2=O)ccc1OC 0.7%
O=C(Nc1cccc(N=Cc2cc(Cl)cc(Br)c2O)c1)c1ccco1 44.4%
O=C(CNC(=O)C1COc2ccccc2O1)N/N=C\c1cccc(O)c1 (centres undefined) -10.8%
Cc1cc(-c2ccccc2)nc(N(C)C)c1S(C)(=O)=O 2%
COc1ccc(NC(=O)CC2C(=O)N(C)C(=S)N2CCc2ccccc2F)cc1 (centres undefined) 8.1%
Cc1cccc(NC2=C(NC(=O)c3ccccc3)C(=O)c3ccccc3C2=O)c1 6.2%
Cc1ccc(-c2cn3c(n2)SCC3)cc1 1%
Cc1cc(C)nc(NS(=O)(=O)c2ccc(NC(=O)CN3C(=O)C4CC=CCC4C3=O)cc2)n1 (centres undefined) -7.4%
CN(C)CCCN(Cc1cc2cc3c(cc2[nH]c1=O)OCO3)C(=S)NCc1ccco1 30.6%
COc1ccccc1N=c1c2c([N+](=O)[O-])cc([N+](=O)[O-])cc2n(O)n1-c1ccccc1OC -1.7%
S=C(NCCc1ccncc1)Nc1cccc2ccccc12 18.9%
Nc1n[nH]c(-c2ccccc2[N+](=O)[O-])n1 -2.3%
CNc1ccc(/C=C(\C#N)c2ccccn2)cc1[N+](=O)[O-] -3.1%
CC(C)c1ccc(NC(=O)COc2ccccn2)cc1 4.4%
CCC(C)NCCOCCOc1ccc(C)cc1Br (centres undefined) 0.7%
Cc1ccc(-n2c(=S)[nH]c3sc4c(c3c2=O)CCC4)cc1 9.7%
CN(C)C(=O)C[n+]1cccc(/C=N/O)c1 -5.5%
O=C(CS(=O)(=O)c1ccccc1)Nc1nc(-c2ccc(F)cc2)cs1 8.2%
COC(=O)c1cccc(NC(=S)N2CCN(c3ccccc3F)CC2)c1 4.7%
Cc1ccc(Sc2nc3c(c(=O)[nH]c(=O)n3C)n2CCc2ccccc2)cc1 18.4%
Cc1cc2nc(CS(=O)(=O)c3ccccc3)cc(=O)n2[nH]1 0.1%
COC(=O)C1=C(C)NC2=C(C(=O)CCC2)C1c1cn(Cc2ccc(Br)cc2)nc1-c1ccccc1 (centres undefined) 13.4%
COC(=O)C(N)Cc1ccc(O)cc1 (centres undefined) -2.8%
CC1=C(C(=O)N2CCOCC2)C(c2cccc(C)c2)NC(=S)N1 (centres undefined) -12.7%
CCOC(=O)c1cnc2ccc(OC)cc2c1NCc1ccccc1 27.2%
Cc1cc(-n2c(C)cc(C(=O)COc3ccccc3[N+](=O)[O-])c2C)no1 9.1%
O=C(O)c1[nH]c2ccccc2c1C=NCc1ccccc1Cl -5%
N#CC(=C=[N-])c1nc2ccccc2nc1-[n+]1ccccc1 1.9%
CC(O)CNCc1ccc(-c2ccccc2)cc1 (centres undefined) 0.1%
O=C(CCC1CCCC1)Nc1nnc(-c2ccc3c(c2)OCO3)s1 1.1%
CCOC(=O)Cc1csc(SCC(=O)NC2CCCCC2)n1 -6%
CC1=CC(C)(C)Nc2ccc(OC(=O)CN3C(=O)CCC3=O)cc21 12.7%
